Source: PubChem BioAssay
IL2 activator – activates IL-2 in a cell-based reporter assay | activation, % (series mostly up to about 46 µM) | actives 0.065% (n = 360,000) | IL-2 activation reporter assay, cell-based qHTS; stimulated with anti-CD3/CD4/CD28 beads; in transgenic mouse T cells; in the data active means activation above about 50%; inconclusive means mostly about 30% to 49%
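Unstimulated transgenic mouse T cells, 750 per well, received compound and, after 60 minutes, anti-CD3/anti-CD4 bead plus anti-CD28 stimulation. EGFP and DsRed were quantified after 18 hours.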
gsp agonist – gsp mutant agonism; gsp mutant cells, cAMP HTRF, 30 min; Potency, µM (series often up to 76.9 µM), hits mostly activators; actives 0.13% (n = 340,000); active means well fitted activation curve with a large enough effect; inconclusive means small, poorly fitted or top-dose-only effect, or another doubt; inactive means no such curve, though single readings can be large or run the other way; cell line not stated here;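 further: phosphodiesterase inhibitor Ro 20-1724 added with compounds to block cAMP breakdown; nearly all actives have a fitted effect of over 60% in size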
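Cells stably selected in G418 were plated at 2000/well, grown 16-24 hr, then given compounds in DMSO with the PDE inhibitor […] (300 uM solution added) for 30 min at 37C; cAMP was read by HTRF.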
IDH1 R132H inh – blocks human mutant IDH1 R132H enzyme; IDH1-R132H enzyme, NADPH consumption, diaphorase/resazurin fluorescence; O75874; Potency, µM (series often up to 76.6 µM), most hits filed as inhibitors; actives 0.093% (n = 390,000); AID 602179; further: nearly all actives have a fitted effect of over 65% in size
Target sequence (O75874 whole entry R132H, stated change not applied): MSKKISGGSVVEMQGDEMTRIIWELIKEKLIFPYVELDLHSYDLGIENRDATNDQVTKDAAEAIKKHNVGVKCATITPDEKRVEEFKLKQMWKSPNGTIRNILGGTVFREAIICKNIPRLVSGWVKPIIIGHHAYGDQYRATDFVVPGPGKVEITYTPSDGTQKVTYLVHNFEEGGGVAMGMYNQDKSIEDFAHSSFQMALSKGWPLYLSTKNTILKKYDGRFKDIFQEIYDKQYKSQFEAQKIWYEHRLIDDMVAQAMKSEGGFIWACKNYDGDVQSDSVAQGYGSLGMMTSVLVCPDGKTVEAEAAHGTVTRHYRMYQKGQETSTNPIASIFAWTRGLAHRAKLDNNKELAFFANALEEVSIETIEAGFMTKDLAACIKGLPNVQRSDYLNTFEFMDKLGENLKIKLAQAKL
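IDH1-R132H (0.5 ug/mL) preincubated 30 min with compound, then NADPH (0.016 mM) and alpha-KG (2 mM) added; 80 min at RT, pH 7.5. Remaining NADPH coupled via diaphorase/resazurin to fluorescence (540/590 nm); concentration-response curves normalized to no-enzyme control.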
BRCA1 expr act – activators of BRCA1 expression | MCF7-BRCA1-FFLuc reporter, luminescence, 48 h; response scale: scaled: vehicle 0%, 10 µM genistein 100% | Potency, µM (series often up to 46.1 µM), hits mostly activators | actives 1.1% (n = 380,000) | AID 624202; further: nearly all actives have a fitted effect of over 80% in size
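Luminescence from a BRCA1-driven firefly luciferase in MCF7 cells was read after 48 h compound exposure at 37 C. Data normalized against DMSO and a 10microM genistein activation control, then curve-fitted across the titration.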
gsp antag – antagonists of gsp mutant (McCune-Albright syndrome) | gsp-mutant cells, cAMP HTRF, 30 min | Potency, µM (highest dose often 76.9 µM), actives largely listed as inhibitors | actives 0.4% (n = 340,000) | AID 624288; calls by dose curve; cell line not stated here;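 further: intracellular cAMP measured with PDE inhibitor Ro 20-1724 present during compound exposure; nearly all actives have a fitted effect of over 65% in size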
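Cells in G418 medium, seeded 16-24 h, 37C; buffer exchange to DPBS + 1 mM CaCl2, 0.5 mM MgCl2, 0.05% BSA; cpds in DMSO + […] (300 uM stock), 30 min 37C; HTRF cAMP detection.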
IDH1 autofl – interferes with resorufin fluorescence in IDH1 counter-screen | shares compounds with IDH1 R132H inh | Resorufin detection reagent fluorescence interference, cell-free | inhibition of signal, % at 51.2 µM | 750 tested, under 10 active | AID 623980
WT IDH1 inh – inhibits human wild-type IDH1, mutant selectivity check. shares compounds with IDH1 R132H inh. WT IDH1 enzyme, NADPH diaphorase/resazurin fluorescence. Potency, µM (top dose mostly 115 µM), hits mostly inhibitors. actives 9% (n = 750). AID 623995; further: nearly all actives have a fitted effect of over 55% in size
Target sequence (O75874 whole entry, looked up): as the sequence (O75874 whole entry R132H, stated change not applied) above, with H132R counted along it
IDH1 R132H conf – inhibits human mutant IDH1 enzyme in cherrypick confirmation. IDH1 R132H enzyme, NADPH diaphorase/resazurin fluorescence. actives 83% (n = 750). Potency, µM (titrated, usually from 76.6 µM), most hits filed as inhibitors. shares compounds with IDH1 R132H inh; further: nearly all actives have a fitted effect of over 50% in size
Hits are given with their value; - = inactive; ? = inconclusive; . = not tested or not shown; ! = repeats disagree; [ ] = remark or other dose. Only some compounds are listed: those with a hit (about 1.5% of all), similar ones and a draw of the others. Unless noted, the call rests on the fitted dose curve; in most records, active means well fitted curve in the direction sought with a large enough effect; inconclusive means small, poorly fitted or top-dose-only effect, or another doubt; inactive means no such curve, though single readings can be large; an effect the other way counts as inactive or inconclusive.

SMILES	IL2 activator	gsp agonist	IDH1 R132H inh	BRCA1 expr act	gsp antag	IDH1 autofl	WT IDH1 inh	IDH1 R132H conf
Nc1c(Cl)cc(/C=C2\C=Cc3ccccc32)cc1Cl	.	.	.	-	.	.	.	.
Cc1cccc(NS(=O)(=O)c2cccc(C(=O)N3CCN(c4ccccn4)CC3)c2)c1	-	-	-	-	?	.	.	.
O=C(Nc1cccc(Nc2ccccc2)c1)c1cnn2c1NC(=C1CC1)C=C2C(F)F	.	.	.	-	.	.	.	.
CCOc1ccc(NC(=O)C2(c3cccs3)CCOCC2)cc1	.	.	-	.	.	.	.	.
CC(=O)N1CCc2c(sc3c2c(=O)n(-c2ccccc2Cl)c(=O)n3Cc2cccc(C)c2)C1	.	.	32µM	.	.	-	20µM	16µM
NSc1nc(N)c2nc(-c3ccccc3)c(-c3ccccc3)nc2n1	-	-[15.4 µM]	?	-	.	-	-	22µM
CN(C)Cc1c(C(=O)N/N=C/c2ccccc2OCc2c(F)cccc2Cl)nnn1-c1nonc1N	-	-[15.4 µM]	37µM	-	?	-	-	7.1µM
O=C(c1cnn(-c2cccc(F)c2)c1-n1cccc1)N1CCN(c2ccccc2F)CC1	.	.	-	.	.	.	.	.
COc1cc(/C=N/Nc2ccccc2)ccc1O	-	-[15.4 µM]	-	-	-	.	.	.
Cc1ccc(C2c3c(-c4cc(C)ccc4O)n[nH]c3C(=O)N2Cc2ccco2)cc1 (configuration not stated)	.	.	35µM	.	.	-	-	45µM
CCOc1ccc(/C=C2\SC(=S)N(NS(=O)(=O)c3ccccc3)C2=O)cc1OC	-	-	-	-	-	.	.	.
COc1ccc(-c2coc3cc(OC(C)=O)ccc3c2=S)cc1	-	?	46µM	?	-	-	-	?
COc1ccc(N(C)C(=O)c2ccc3c(Cl)c4c(nc3c2)CCCC4)c(OC)c1	-	-	?	-	?	-	-	40µM
CC(=O)N1CCc2c(sc3c2c(=O)n(-c2ccc(C)cc2)c(=O)n3Cc2c(F)cccc2Cl)C1	.	.	?	-	.	-	35µM	22µM
O=c1cc(CN2CCc3ccccc32)nc2sccn12	-	-	32µM	-	-	-	?	50µM
Cc1ccc(C(=O)N2CCN(c3ccc(NC(=O)c4ccc5c(c4)OCCO5)cc3)CC2)cc1	-	?	-	-	?	.	.	.
CC(=O)Nc1ccc2c(c1)nc(CCNC(=O)c1ccccc1)n2C	-	-	-	-	-	.	.	.
CCOC(=O)c1ccc(N2C(=O)c3n[nH]c(-c4ccco4)c3C2c2ccc(O)c(OC)c2)cc1 (configuration not stated)	.	.	?	-	.	-	-	20µM
COc1cc2nc(N3CCCN(C)CC3)nc(N(C)C)c2cc1OC	.	.	.	-	.	.	.	.
Cc1ccc(Nc2nnc(SCC(=O)Nc3ncc(S(=O)(=O)c4ccc([N+](=O)[O-])cc4)s3)s2)cc1	-	-	-	-	-	.	.	.
COc1cccc(CCNC(=O)c2cc(COc3cccc(OC)c3)on2)c1	-	-	-	-	.	.	.	.
CCOc1ccccc1N(C(=O)c1snc(C(N)=O)c1N)C(C(=O)NC1CCCC1)c1cccs1 (configuration not stated)	-	-[15.4 µM]	?	-	.	-	-	?
CCOC(=O)c1c(NC(=O)CN2CCOCC2)sc2c1CCCC2	-	-	26µM	-	-	-	-	20µM
Cc1cc(=O)[nH]c(SCC(=O)Nc2ncc(S(=O)(=O)c3ccc([N+](=O)[O-])cc3)s2)n1	-	-	?	-	-	-	?	-
O=C(CCl)c1ccc(Cc2ncc(C(F)(F)F)cc2Cl)s1	-	-	?	-	-	-	?	22.4µM
SMILES	IL2 activator	gsp agonist	IDH1 R132H inh	BRCA1 expr act	gsp antag	IDH1 autofl	WT IDH1 inh	IDH1 R132H conf
CCOc1ccccc1N(C(=O)c1snc(C(N)=O)c1N)C(C(=O)NCc1ccccc1)c1ccc(O)cc1 (configuration not stated)	-	-[15.4 µM]	?	-	-	-	-	13µM
COc1ccc(C(C(=O)Nc2ccc(C(C)C)cc2)N(Cc2ccco2)C(=O)CC2NC(=O)NC2=O)cc1 (configuration not stated)	-	-[15.4 µM]	?	-	-	-	-	32µM
O=C(NC1CCCC1)C(c1ccccc1)N(Cc1ccco1)C(=O)Cc1cccs1 (configuration not stated)	-	-	?	-	-	-	-	28µM
C/C(=N\Nc1ccc(Cl)c(C(=O)O)c1)c1ccccn1	-	-	-	?	-	.	.	.
COc1cc2c(O)c3c(c(-c4ccc5c(c4)OCO5)c2cc1OC)C(=O)OC3	-	?	?	-	-	-	?	25µM
CCCCCCCCCC[n+]1cc(Br)cc(Br)c1	.	.	.	-	.	.	.	.
CCc1cccc(C)c1Nc1nn2c(=O)c3ccccc3nc2s1	.	.	-	.	.	.	.	.
COc1cc(OC)c(NC(=O)c2ccc3c(Cl)c4c(nc3c2)CCCC4)cc1Cl	.	.	-	-	.	.	.	.
O=C(Nc1ccc2c(c1)OCCO2)c1ccccc1F	-	-	-	-	-	.	.	.
O=C1c2[nH]nc(-c3ccccc3O)c2C(c2cccc(Cl)c2)N1Cc1ccco1 (configuration not stated)	-	-	?	-	?	.	.	.
